# Inconclusive results are not listed. Active and inactive are the calls of the source. Unless noted, the call rests on the fitted dose curve; in most records, active means well fitted curve in the direction sought with a large enough effect; inconclusive means small, poorly fitted or top-dose-only effect, or another doubt; inactive means no such curve, though single readings can be large; an effect the other way counts as inactive or inconclusive.
# Legend:
# [1] = Primary qHTS for inhibitors of nuclear receptor binding SET domain protein 2 (NSD2) in an isogenic RCH-ACV NSD2 p.E1099K mutant (9B) (AID 1645876); further: potency means the concentration at half of the fitted maximal effect; nearly all actives have a fitted effect of over 70% in size
# [2] = Primary qHTS for inhibitors of nuclear receptor binding SET domain protein 2 (NSD2) in an RCH-ACV wild type WT cells (2C) (AID 1645877); further: potency means the concentration at half of the fitted maximal effect; nearly all actives have a fitted effect of over 70% in size
# [3] = molecular target: Catechol O-methyltransferase (Homo sapiens) (UniProt P21964); experiment: Confirmatory Screen for Target Class Profiling of Small Molecule Inhibitors of Methyltransferases (AID 1745852; calls by dose curve; further: potency means the concentration at half of the fitted maximal effect); conditions: MTase-Glo luminescence, SAH detection, recombinant enzyme; measured here: COMT max response; stronger effect = lower value
# Catechol O-methyltransferase (Homo sapiens), sequence (P21964 whole entry, looked up): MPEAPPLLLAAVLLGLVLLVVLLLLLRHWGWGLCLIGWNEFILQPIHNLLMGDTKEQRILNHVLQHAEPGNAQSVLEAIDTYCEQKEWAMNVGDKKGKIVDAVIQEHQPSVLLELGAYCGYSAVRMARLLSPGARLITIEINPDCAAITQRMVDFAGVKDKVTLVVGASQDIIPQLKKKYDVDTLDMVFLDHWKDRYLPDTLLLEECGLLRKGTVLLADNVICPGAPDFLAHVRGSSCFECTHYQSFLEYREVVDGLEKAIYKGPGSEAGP
# [4] = molecular target: Guanidinoacetate N-methyltransferase (Homo sapiens) (UniProt Q14353); experiment: as above; conditions: activity change, negative = inhibition: at 57.3 µM (top of the series) unless noted
# [5] = molecular target: Nicotinamide N-methyltransferase (Homo sapiens) (UniProt P40261); experiment: as above; conditions: MTase-Glo luminescence, SAH detection, recombinant enzyme; measured here: NNMT max response; stronger effect = lower value
# Nicotinamide N-methyltransferase (Homo sapiens), sequence (P40261 whole entry, looked up): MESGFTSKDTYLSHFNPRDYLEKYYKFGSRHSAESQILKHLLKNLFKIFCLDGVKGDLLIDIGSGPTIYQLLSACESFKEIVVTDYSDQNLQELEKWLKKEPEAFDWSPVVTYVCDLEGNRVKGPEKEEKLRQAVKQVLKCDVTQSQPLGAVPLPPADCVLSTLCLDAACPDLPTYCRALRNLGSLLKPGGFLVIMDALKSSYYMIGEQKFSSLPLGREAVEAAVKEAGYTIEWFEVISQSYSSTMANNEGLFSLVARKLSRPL
# [6] = molecular target: Phenylethanolamine N-methyltransferase (Homo sapiens) (UniProt P11086); experiment: as above; conditions: MTase-Glo luminescence, SAH detection, recombinant enzyme; measured here: PNMT max response; stronger effect = lower value
# Phenylethanolamine N-methyltransferase (Homo sapiens), sequence (P11086 whole entry, looked up): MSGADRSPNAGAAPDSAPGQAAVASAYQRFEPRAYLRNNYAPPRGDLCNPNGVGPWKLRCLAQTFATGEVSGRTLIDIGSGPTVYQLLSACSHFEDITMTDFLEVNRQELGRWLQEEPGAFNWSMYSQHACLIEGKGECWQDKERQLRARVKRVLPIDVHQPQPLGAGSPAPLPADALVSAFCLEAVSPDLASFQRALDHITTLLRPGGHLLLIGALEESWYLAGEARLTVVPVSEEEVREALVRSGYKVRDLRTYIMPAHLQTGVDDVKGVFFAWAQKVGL
# NIH3T3 [7] = experiment: Cytotoxic Profiling of Annotated Libraries Using Quantitative High-Throughput Screening (AID 1296008); conditions: Five cell lines viability, CellTiter-Glo ATP luminescence, 48-72 h; max response: stronger effect = lower value; further: nearly all actives have a fitted effect of over 60% in size; further: potency means the concentration at half of the fitted maximal effect; on max response: on the % scale 0 is the no-effect control and ±100 the full control effect
# Procedure, shortened: (§1)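 Compounds were pin-transferred onto cells and incubated 48 or 72 hr at 37 degree Celsius, 95% humidity. CellTiter-Glo was added, plates sat 10 min at room temperature, then ATP-coupled luminescence was imaged as the viability read-out.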
# CRL-7250 = normal cell line; experiment: qHTS assay to identify novel small-molecules to repurpose for Merkel cell carcinoma treatment (AID 1296009); conditions: MCC and control cell lines, CellTiter-Glo viability, 72 h; series mostly up to 92 µM; further: nearly all actives have a fitted effect of over 60% in size
# Procedure, shortened: (§2)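 qHTS format: cells treated with library compounds in DMSO across 8 (NPC) or 11 (MIPE) concentrations. Readout after 72 hr at 37 degree celsius was CellTiter-Glo luminescence.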
# NIH3T3 [8] = experiment: as above; conditions: MCC and control cell lines, CellTiter-Glo viability, 72 h; at 44.8 µM (top of the series) unless noted
# Procedure, shortened: as §2
# HeLa = experiment: Primary qHTS to identify gynecologic anti-cancer compounds using libraries of approved drugs and bioactive compounds (AID 1345084); conditions: Gynecologic cancer cell panel viability, ATPlite luminescence, 48 h; series mostly up to 57.5 µM; further: nearly all actives have a fitted effect of over 55% in size; further: potency means the concentration at half of the fitted maximal effect
# Procedure, shortened: (§3)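 Luminescence from the ATPlite ATP-monitoring reagent indicates viable cell number; lower signal means cytotoxicity. Cells received compound 16 h after seeding and were exposed for 48 h across five concentrations.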
# SKOV3 = experiment: as above; conditions: Gynecologic cancer cell panel viability, ATPlite luminescence, 48 h; series mostly up to 57.5 µM
# Procedure, shortened: as §3
# [9] = P-glycoprotein substrates identified in KB-8-5-11 adenocarcinoma cell line, qHTS therapeutic library screen (AID 1346987); further: nearly all actives have a fitted effect of over 65% in size; further: potency means the concentration at half of the fitted maximal effect
# Procedure, shortened: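 KB-8-5-11, a colchicine-selected P-gp-overexpressing KB-3-1 subline, was grown without colchicine for the assay. Cells were seeded at 500 cells/well, dosed in concentration-response and incubated 72 h at 37 degree C, 5% CO2. Viability was read by CellTiter-Glo luminescence.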
# [10] = molecular target: Cytochrome P450 2D6 (Homo sapiens) (UniProt P10635); experiment: Cytochrome P450 family 2 subfamily D member 6 (CYP2D6) small molecule antagonists: luciferase biochemical (cell-free) qHTS assay (AID 1645840; active means well fitted curve in the direction sought with a large enough effect in the repeat runs; an effect the other way counts as inactive or inconclusive; further: nearly all actives have a fitted effect of over 55% in size; further: potency means the concentration at half of the fitted maximal effect; on activity change, negative = inhibition: on the % scale 0 is the no-effect control and ±100 the full control effect)
# Cytochrome P450 2D6 (Homo sapiens), sequence (P10635 whole entry, looked up): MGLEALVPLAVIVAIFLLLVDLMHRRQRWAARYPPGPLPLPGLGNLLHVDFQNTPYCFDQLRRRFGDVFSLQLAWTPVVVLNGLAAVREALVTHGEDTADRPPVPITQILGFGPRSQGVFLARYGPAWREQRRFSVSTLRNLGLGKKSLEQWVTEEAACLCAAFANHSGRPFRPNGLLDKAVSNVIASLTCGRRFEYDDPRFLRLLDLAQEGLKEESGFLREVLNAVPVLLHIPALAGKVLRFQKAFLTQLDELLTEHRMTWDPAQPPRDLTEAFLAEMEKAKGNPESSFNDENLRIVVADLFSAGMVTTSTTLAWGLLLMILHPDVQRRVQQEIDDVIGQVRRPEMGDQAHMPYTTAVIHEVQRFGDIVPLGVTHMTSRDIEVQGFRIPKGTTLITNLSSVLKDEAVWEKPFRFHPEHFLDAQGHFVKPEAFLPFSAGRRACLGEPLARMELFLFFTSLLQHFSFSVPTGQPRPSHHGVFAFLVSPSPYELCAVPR
# Procedure, shortened: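 P450-Glo luminescent screen: recombinant CYP2D6 enzyme–proluciferin substrate mix preincubated with compound 10 min at room temperature, then NADPH regeneration added for 1 h at room temperature. Detection reagent added for 20 min; luciferin light read as relative luminescence units.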
# [11] = molecular target: Cytochrome P450 2C9 (Homo sapiens) (UniProt P11712); experiment: Cytochrome P450 family 2 subfamily C member 9 (CYP2C9) small molecule antagonists: luciferase biochemical (cell-free) qHTS assay (AID 1645842; active means well fitted curve in the direction sought with a large enough effect in the repeat runs; an effect the other way counts as inactive or inconclusive; further: nearly all actives have a fitted effect of over 55% in size; further: potency means the concentration at half of the fitted maximal effect; on activity change, negative = inhibition: on the % scale 0 is the no-effect control and ±100 the full control effect)
# Cytochrome P450 2C9 (Homo sapiens), sequence (P11712 whole entry, looked up): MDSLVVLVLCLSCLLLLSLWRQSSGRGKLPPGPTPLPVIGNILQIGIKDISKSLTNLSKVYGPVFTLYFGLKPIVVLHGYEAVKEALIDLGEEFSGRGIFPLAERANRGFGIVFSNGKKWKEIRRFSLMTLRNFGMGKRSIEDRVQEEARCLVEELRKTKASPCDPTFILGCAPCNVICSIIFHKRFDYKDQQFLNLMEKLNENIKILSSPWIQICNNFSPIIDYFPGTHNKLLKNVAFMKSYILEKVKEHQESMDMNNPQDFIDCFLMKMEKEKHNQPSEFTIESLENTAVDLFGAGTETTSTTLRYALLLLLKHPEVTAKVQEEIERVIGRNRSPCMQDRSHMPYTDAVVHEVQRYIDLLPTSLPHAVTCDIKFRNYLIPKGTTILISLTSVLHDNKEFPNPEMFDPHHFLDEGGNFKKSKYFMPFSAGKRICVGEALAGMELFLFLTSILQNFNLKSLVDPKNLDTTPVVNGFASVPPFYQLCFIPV
# Procedure, shortened: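 Luminescence, after 20 min with luciferin detection reagent, reflected CYP2C9 turnover during a 1 h NADPH-driven reaction at 37C. Enzyme-substrate mix contained 0.4% bovine serum albumin and was preincubated with compound 10 min at room temperature.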
# HaCat [12] = experiment: Cytotoxic Profiling of Annotated Libraries Using Quantitative High-Throughput Screening (AID 1296008); conditions: Five cell lines viability, CellTiter-Glo ATP luminescence, 48-72 h; max response: stronger effect = lower value; further: nearly all actives have a fitted effect of over 60% in size; further: potency means the concentration at half of the fitted maximal effect
# Procedure, shortened: as §1
# [13] = tested on: Zika virus NS2B-NS3 protease (unlinked complex); experiment: Primary screen GU Rhodamine qHTS for Zika virus inhibitors: Unlinked NS2B-NS3 protease assay (AID 1347159); further: nearly all actives have a fitted effect of over 60% in size; further: potency means the concentration at half of the fitted maximal effect; on activity change, negative = inhibition: on the % scale 0 is the no-effect control and ±100 the full control effect
# Procedure, shortened: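 Percent inhibition derives from the 15-min fluorescence change (ex 480, em 540 nm), normalized to no-enzyme and no-inhibitor wells. Reactions contained 25 nM NS2B-NS3 complex and 1.5 microM substrate in 10 mM Tris-HCl pH 8.0.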
# HACAT [14] = experiment: qHTS assay to identify novel small-molecules to repurpose for Merkel cell carcinoma treatment (AID 1296009); conditions: MCC and control cell lines, CellTiter-Glo viability, 72 h; at 44.8 µM (top of the series) unless noted; further: nearly all actives have a fitted effect of over 60% in size
# Procedure, shortened: as §2
# HEK293 = experiment: Cytotoxic Profiling of Annotated Libraries Using Quantitative High-Throughput Screening (AID 1296008); conditions: Five cell lines viability, CellTiter-Glo ATP luminescence, 48-72 h; max response: stronger effect = lower value; further: nearly all actives have a fitted effect of over 60% in size; further: potency means the concentration at half of the fitted maximal effect
# Procedure, shortened: as §1
structure (smiles),measurement,setting,value
C[C@H]1CCC[C@H](O)CCC/C=C/c2cc(O)cc(O)c2C(=O)O1,Potency,[1],14.5 µM (active)
same,Potency,[2],14.5 µM (active)
same,activity,[3],-96.3%
same,Potency,[4],3.41 µM (active)
same,activity,[5],-89%
same,activity,[6],-98.1%
same,outcome,NIH3T3 [7],inactive
same,Potency,CRL-7250,inactive
same,outcome,NIH3T3 [8],inactive
same,Potency,HeLa,inactive
same,Potency,SKOV3,inactive
O=C1CN=C(c2cccc(Br)c2)c2oc3ccccc3c2N1,Potency,[9],14.6 µM (active)
same,Potency,[10],inactive
same,Potency,[11],10.7 µM (active)
same,Potency,[1],9.16 µM (active)
same,Potency,CRL-7250,inactive
CC(=O)O[C@H]1C[C@@H](C)O[C@H]2O[C@@H]3CC4CC[C@@H]5C(CC[C@]6(C)[C@@H](C7=CC(=O)OC7)CC[C@]56O)[C@@]4(C=O)C[C@H]3O[C@]21O (some centres undefined),Potency,[9],0.0862 µM (active)
same,Potency,[1],0.0483 µM (active)
same,Potency,HaCat [12],0.172 µM (active)
same,Potency,HeLa,0.126 µM (active)
same,Potency,SKOV3,0.112 µM (active)
O=C(N[C@H]1CN2CCC1CC2)c1cc2cccc(Cl)c2s1,Potency,[13],inactive
same,Potency,[10],16.9 µM (active)
same,Potency,[11],inactive
same,max response,HaCat [12],-4.19% (inactive)
same,Potency,HeLa,inactive
same,Potency,SKOV3,inactive
CC/C=C/C=C/C1(C)OC(OC)=C(C(=O)C2C(C)C(=O)c3cc(OC)c(O)c(O)c3C2(C)O)C1=O (centres undefined),Potency,[13],6.31 µM (active)
same,Potency,[2],7.09 µM (active)
same,Potency,HeLa,inactive
C[C@]12CC[C@H](O[C@@H]3O[C@H](CO)[C@@H](O)[C@H](O)[C@H]3O)CC1=CC[C@@H]1C2CC[C@]2(C)[C@@H](C3=CC(=O)OC3)CC[C@]12O (some centres undefined),Potency,[9],4.85 µM (active)
same,Potency,[13],inactive
same,Potency,[1],2.42 µM (active)
same,Potency,[2],5.41 µM (active)
same,max response,NIH3T3 [7],0.891% (inactive)
C/C=C(\C)C(O)C(C)/C=C(C)/C=C/C/C(C)=C/Cc1nc(OC)c(OC)c(O[C@@H]2O[C@@H](C)[C@H](O)[C@@H](O)[C@H]2O)c1C (some centres undefined),Potency,[9],inactive
same,Potency,[13],inactive
same,Potency,[1],3.55 µM (active)
same,Potency,[2],3.99 µM (active)
same,outcome,HaCat [12],inactive
same,outcome,HACAT [14],inactive [at 17.4 µM]
same,Potency,HeLa,inactive
same,Potency,SKOV3,3.16 µM (active)
C[C@@H]1O[C@@H](O[C@H]2CC[C@@]3(C)C(CC[C@@H]4C3CC[C@]3(C)[C@@H](C5=CC(=O)OC5)CC[C@]43O)C2)[C@H](O[C@@H]2O[C@H](CO)[C@@H](O)[C@H](O)[C@H]2O)[C@H](O)[C@H]1O (some centres undefined),Potency,[9],0.485 µM (active)
same,Potency,[1],0.171 µM (active)
same,Potency,[2],0.483 µM (active)
same,Potency,HEK293,0.485 µM (active)
same,Potency,HaCat [12],2.17 µM (active)
same,max response,NIH3T3 [7],-13.4% (inactive)
same,Potency,HeLa,1.26 µM (active)
same,Potency,SKOV3,2.24 µM (active)
CCCCOC(=O)c1ccnc2cc(C(OCCN3CCCCC3)c3ccccc3Cl)sc12 (centres undefined),Potency,[13],inactive
same,Potency,[1],23 µM (active)
same,activity,[3],-6.9%
same,"activity change, negative = inhibition",[4],6.41%
same,activity,[5],-22.8%
same,activity,[6],-16.1%
same,outcome,HaCat [12],inactive
same,max response,NIH3T3 [7],-3.89% (inactive)
same,outcome,HACAT [14],inactive
same,Potency,HeLa,inactive
same,Potency,SKOV3,inactive
CC[C@@H](C)[C@H]1C(=O)O[C@H](C(C)C)C(=O)N(C)[C@@H](C(C)C)C(=O)O[C@H](C(C)C)C(=O)N(C)[C@@H](C(C)C)C(=O)O[C@H](C(C)C)C(=O)N1C,Potency,[9],4.32 µM (active)
same,Potency,[1],2.16 µM (active)
same,Potency,[2],1.53 µM (active)
CC[C@@H]1/C=C/C=C/C[C@H](C)C(O)[C@](C)(O)C(=O)[C@H](C)C(O)[C@H](C)C(=O)[C@H](C)[C@@H](O)[C@H](C)/C=C/C(=O)O[C@H]2[C@@H](C)[C@@H](CC1)O[C@]1(O[C@H](C[C@H](C)O)[C@H](C)CC1=O)[C@@H]2C (some centres undefined),Potency,[1],0.123 µM (active)
same,Potency,[2],0.138 µM (active)
same,Potency,HEK293,0.0174 µM (active)
same,max response,HaCat [12],-17.7% (inactive)
same,max response,NIH3T3 [7],-27% (inactive)
CO[C@@H]1[C@@H](O)[C@@H](O[C@H]2CC[C@]3(C=O)C4CC[C@]5(C)[C@@H](C6=CC(=O)OC6)CC[C@]5(O)[C@@H]4CC[C@H]3C2)O[C@@H](C)[C@H]1O[C@@H]1O[C@H](CO[C@@H]2O[C@H](CO)[C@@H](O)[C@H](O)[C@H]2O)[C@@H](O)[C@H](O)[C@H]1O (some centres undefined),Potency,[9],3.48 µM (active)
same,Potency,[1],2.75 µM (active)
same,Potency,[2],3.46 µM (active)
same,max response,HaCat [12],-22.5% (inactive)
same,outcome,NIH3T3 [7],inactive
same,outcome,NIH3T3 [8],inactive [at 9.27 µM]
O=C(NCCN1CCC2(CC1)C(=O)NCN2c1cccc(F)c1)c1ccc(F)c(F)c1,Potency,[9],16.4 µM (active)
same,Potency,[13],inactive
same,Potency,[1],23 µM (active)
same,Potency,[2],14.5 µM (active)
same,max response,NIH3T3 [7],-17.5% (inactive)
same,Potency,CRL-7250,inactive
same,Potency,HeLa,inactive
same,Potency,SKOV3,inactive

# Source: PubChem BioAssay (NCATS)
